Data on 40 molecules can be found in PubChem BioAssay (EPA / NIEHS).

Activity calls are given as the source filed them. The calls were made as follows: active = hit-call score of the fitted dose curve at least 0.9, where 1 is the maximum; inactive = score below 0.9.

This assay is described as follows: ATG_NRF2_ARE_CIS: Attagene CIS-FACTORIAL HepG2 Assay for human Nuclear Factor Erythroid 2 Related Factor 2 (NFR2) response to Antioxidant Response Elements (ARE) (AID 2282992). The following applies: HepG2 Attagene ARE/NRF2 reporter, transcription factor activity; actives raise or lower the signal. As to the method:
ATG_CIS is a cell-based, multiplexed-readout assay that uses HepG2, a human liver cell line, with measurements taken at 24 hours after chemical dosing in a 24-well plate.ATG_NRF2_ARE_CIS is one of 52 assay component(s) measured or calculated from the ATG_CIS assay. It is designed to make measurements of mRNA induction, a form of inducible reporter, as detected with fluorescence intensity signals by Reverse transcription polymerase chain reaction (RT-PCR) and Capillary electrophoresis technology.Data from the assay component ATG_NRF2_ARE_CIS was analyzed into 1 assay endpoint. This assay endpoint, ATG_NRF2_ARE_CIS, was analyzed with bidirectional fitting relative to DMSO as the negative control and baseline of activity. Using a type of inducible reporter, measures of mRNA for gain or loss-of-signal activity can be used to understand the reporter gene at the transcription factor-level as they relate to the gene NFE2L2. Furthermore, this assay endpoint can be referred to as a primary readout, because this assay has produced multiple assay endpoints where this one serves a reporter gene function. To generalize the intended target to other relatable targets, this assay endpoint is annotated to the dna binding intended target family, where the subfamily is basic leucine zipper.
Human liver HepG2 cells are transiently transfected with multiple reporter transcription units (MRTUs) in 6-well plates using FuGene 6 reagent (Roche; 3 ml FuGene/1 mg DNA). The MRTU constructs are regulated by a cis-regulating element (promoter). […] A major difference between the CIS and TRANS system is that in CIS activities of endogenous TFs are measured, whereas the TRANS assay evaluates changes in activities of exogenous, chimeric NR-Gal4 proteins. […] At the end of 24 hour incubation, total RNA was isolated using TriZol reagent (Invitrogen). The isolated RNA is then reverse-transcribed using oligo(dT) primer and Mo-MLV reverse transcriptase (Invitrogen) with DNAse I (Ambion) treatment for 30 min. The one-tenth of the produced cDNA was amplified by PCR using Taq DNA polymerase (Invitrogen) and two reporter sequence-specific primers. The PCR products were fluorescently labeled by primer extension with 6-arboxyfluorescein (6-FAM) 5'-labeled reporter sequence-specific primer (2 min at 95 C, 20 s at 68 C and 10 min at 72 C) and these products were digested with 5U of HpaI (New England Biolabs) for 2h at 37 C. The fragments were purified using Qiaquick PCR columns (Qiagen), analyzed on an ABI 3130xL genetic analyzer (Applied Biosystems) with peak positions identified by using a set of X-rhodamine (ROX)-labeled MapMarker1000 molecular weight standards (BioVentures). The raw capillary electrophoresis data was processed using Attagraph software (Attagene).
In the case of `O=C(O)c1cc(I)cc(I)c1I`, the concentration at half-maximal activity (AC50) is 100 µM (active).
Still for that read-out and setting: the figure for `O=NN1CCCCCCC1` is 114 µM (active); for `c1csc(-c2ccc(-c3cccs3)s2)c1` it is 1.22 µM (active).
As for `Cc1cc(Cl)ccc1OC(C)C(=O)O` (stereo not given), the result was inactive.
Regarding `C=CCN=C=S`, the molecule was called inactive.
Regarding `CCN(CCO)CCO`, the molecule was called inactive.
As to `Cc1cc(C(C)(C)c2ccc(O)c(C)c2)ccc1O`, the AC50 is 11.7 µM (active).
In the case of `OCCN(CCO)CCO`, the outcome was inactive.
`Cc1ccccc1OP(=O)(Oc1ccccc1C)Oc1ccccc1C`: the concentration at half-maximal activity (AC50) is 8.48 µM (active).
Take `CCCCCCCCCCCCBr`: the AC50 was 55.7 µM (active).
In the case of `COc1ccccc1N`, the molecule was called inactive.
Still for that read-out and setting: the same measure for `COCC(=O)N(c1c(C)cccc1C)[C@H](C)C(=O)OC`: “inactive”.
On to `CCCCCCCCCCCCCCC(Br)C(=O)O` (stereo not given), for which the AC50 was 30.1 µM (active).
Still for that read-out and setting: the figure for `Cc1ccccc1OP(=O)(Oc1ccccc1)Oc1ccccc1` is 12.3 µM (active).
`CCCCOP(=O)(CCCC)OCCCC`: the molecule was classed as inactive.
Take `Cc1cc(SCc2sc(-c3ccc(C(F)(F)F)c(F)c3)nc2C)ccc1OCC(=O)O`: the molecule was called inactive.
For `CCOC(=O)CCN(SN(C)C(=O)Oc1cccc2c1OC(C)(C)C2)C(C)C`, the AC50 is 26.2 µM (active).
Regarding `C=C(C)C(=O)OCC(CC)CCCC` (stereo not given), the molecule was classed as inactive.
Turning to `CC1CC(=O)O1` (stereo not given), the call was inactive.
Still for that read-out and setting: the same measure for `Cc1cc(-c2cc(C)c(N)c(C)c2)cc(C)c1N`: “inactive”.
Still for that read-out and setting: the entry for `Cc1cc(C(F)(C(F)(F)F)C(F)(F)F)ccc1NC(=O)c1cccc(I)c1C(=O)NC(C)(C)CS(C)(=O)=O` is “inactive”; for `NNCCO` it is “inactive”.
Take `O=c1[nH]c2ccccc2n1C1CCN(CCCC(c2ccc(F)cc2)c2ccc(F)cc2)CC1`: the AC50 is 3.15 µM (active).
As for `c1ccc2c(c1)Oc1ccccc1O2`, the AC50 was 35.4 µM (active).
Consider `CCOP(=S)(OCC)SCS(=O)(=O)C(C)(C)C`, for which the call was inactive.
As to `ClCCN1CCOCC1`, the molecule was called inactive.
In the case of `COC(=O)Nc1cccc(OC(=O)Nc2cccc(C)c2)c1`, the call was inactive.
Consider `O=[N+]([O-])c1c2ccccc2cc2ccccc12`, for which the AC50 was 5 µM (active).
Still for that read-out and setting: the same measure for `CCCCCCCCCCBr`: 68.6 µM (active).
In the case of `CCCCCCCCCCCCCl`, the molecule was called inactive.
Still for that read-out and setting: the entry for `C1CN2CCN1CC2` is “inactive”.
Consider `C=C(C)C(=O)OCCCCOC(=O)C(=C)C`, for which the AC50 is 48.3 µM (active).
Still for that read-out and setting: the same measure for `CC(C)(c1ccc(O)c(-c2ccccc2)c1)c1ccc(O)c(-c2ccccc2)c1`: 4.64 µM (active).
Take `O=C(NC(=O)c1c(F)cccc1F)Nc1cc(Cl)c(F)c(Cl)c1F`: the outcome was inactive.
On the same count and under the same terms, the same measure for `CCCCN(CCCC)C(=S)[S-].CCCCN(CCCC)C(=S)[S-].[Ni+2]`: “inactive”; for `CCOC(=O)c1ccccc1S(=O)(=O)NC(=O)Nc1nc(Cl)cc(OC)n1`: “inactive”.
The same measure, in the same setting: the entry for `O=NN1CCCCCC1` is “inactive”.
The same measure, in the same setting: the entry for `Cc1cc(Cl)ccc1OCCCC(=O)O` is “inactive”.
Turning to `O=C(Nc1ccc(Br)cc1)c1cc(Br)cc(Br)c1O`, the AC50 is 2.91 µM (active).
Consider `CCOC(=O)OC1=C(c2cc(C)ccc2C)C(=O)NC12CCC(OC)CC2` (stereo not given), for which the half-maximal activity concentration (AC50) is 69.8 µM (active).
